# The other results are listed elsewhere or left out. Unmarked numbers belong to inactive results. The source made the active and inactive calls.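 Rule for the calls: active = inhibition of at least 50% in the primary cell screen; inactive = the rest.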
# Target: Matrix metalloproteinase-14 (Homo sapiens) (UniProt P50281)
# Assay: MT1-MMP activation inhibitors, hit retest, confirmation, single concentration, fluorescence, HT1080 RFP-PRO-GFP cells (AID 652235)
# Settings: GFP and RFP fluorescence ratio, overnight, at 20 µM, active compounds read high
row,SMILES,inhibition
1,COc1ccc(C)cc1Nc1nc(-c2c(C)[nH]c3ccccc23)cs1,4.82%
2,O=C1CCCC(O)=C1N=Nc1ccc(S(=O)(=O)N2CCOCC2)cc1,4.19%
3,O=C(c1cccc(Cl)c1)N1CCN(Cc2ccccc2)CC1,-1.11%
4,Nc1ccc(Nc2ccccc2)cc1,12.6%
5,CN=C1C=C/C(=N/N=c2\ccn(O)cc2C)C=C1C,43.7%
6,Cc1cc2ccccc2n1CCNC(=O)COc1ccc2ccccc2c1,6.16%
7,O=P(O)(CP(=O)(c1ccccc1)c1ccccc1)c1ccccc1,-1.14%
8,O=C(NNc1c2ccccc2nc2ccccc12)c1cc2ccccc2cc1O,52.9% (active)
9,O=c1ccc2c(-c3ccccc3S(=O)(=O)O)c3ccc(O)c(O)c3oc-2c1O,48.5%

# Reference: PubChem BioAssay AID652235 (Sanford-Burnham Center for Chemical Genomics, 2013)
